# Records with an inconclusive call do not appear. The source made the active and inactive calls. Rule for the calls: active = hit-call score of the fitted dose curve at least 0.9, where 1 is the maximum; inconclusive = response in the unintended direction; inactive = score below 0.9.
# What was measured:
# [1] = target: human Adrenergic, Alpha 2c Receptor (Adra2C), ADRA2C (gene 152) (UniProt P18825); assay: NVS_GPCR_hAdra2C: NovaScreen (NVS) G Protein-Coupled Receptor Assay for human Adrenergic, Alpha 2c Receptor (Adra2C) (AID 2283259)
# How it was run: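 Screened first in duplicate at 25 uM, with actives then run as concentration series. Membranes from Sf9 cells were exposed for 1 h, and displacement of radioligand was counted after filtration, using DMSO as baseline.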
# [2] = target: human Adrenergic, Beta 3 Receptor (Adrb3), ADRB3 (gene 155) (UniProt P13945); assay: NVS_GPCR_hAdrb3: NovaScreen (NVS) G Protein-Coupled Receptor Assay for human Adrenergic, Beta 3 Receptor (Adrb3) (AID 2283262)
# How it was run: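 A cell-free filter binding assay read by scintillation counting, with displacement of a specific radioligand measured after 1 hour. The receptor source was SK-N-MC extracts (cells pretreated with isoproterenol and 8-bromo-cAMP). Compounds were first tested at 25 uM in duplicate and then in concentration series.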
# [3] = target: human Dopamine Receptor D2 (DRD2), DRD2 (gene 1813) (UniProt P14416); assay: NVS_GPCR_hDRD2s: NovaScreen (NVS) G Protein-Coupled Receptor Assay for human Dopamine Receptor D2 (DRD2) (AID 2283266)
# How it was run: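 Test compound (25 uM, duplicate in the primary screen; concentration series at follow-up) competed with radioligand for human DRD2 in CHO-derived membrane protein. Filter-based scintillation counting was done 1.5 hours after dosing, with loss of signal analysed against DMSO.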
# [4] = target: D(1A) dopamine receptor (Homo sapiens) (UniProt P21728); assay: NVS_GPCR_hDRD1: NovaScreen (NVS) G Protein-Coupled Receptor Assay for human Dopamine Receptor D1 (DRD1) (AID 2283269)
# How it was run: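 Cell-free competition with radioligand, filter-trapped and scintillation-counted 1 h post-dose, using HEK293-derived human D1 preparation. Duplicate single-point testing at 25 uM first, then concentration series for actives; DMSO served as baseline, loss-of-signal scored.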
# [5] = target: human Muscarinic, M4 Receptor, CHRM4 (gene 1132) (UniProt P08173); assay: NVS_GPCR_hM4: NovaScreen (NVS) G Protein-Coupled Receptor Assay for human Muscarinic, M4 Receptor (AID 2283274)
# How it was run: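 Filter-based scintillation counting of radioligand bound to CHO-expressed human M4 preparations after 1 h; loss of signal fitted versus DMSO. Initial duplicate testing at 25 uM, concentration-response follow-up for actives.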
# [6] = target: Muscarinic acetylcholine receptor M5 (Homo sapiens) (UniProt P08912); assay: NVS_GPCR_hM5: NovaScreen (NVS) G Protein-Coupled Receptor Assay for human Muscarinic, M5 Receptor (AID 2283275)
# How it was run: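 Chemicals passing a primary duplicate screen at 25 uM were run as singleton concentration series, maximum 50 uM. Displacement of a specific radioligand from CHO-extracted receptor was read by filter scintillation after 1 h, relative to DMSO.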
# [7] = target: human Neurokinin, NK2 Receptor, TACR2 (gene 6865) (UniProt P21452); assay: NVS_GPCR_hNK2: NovaScreen (NVS) G Protein-Coupled Receptor Assay for human Neurokinin, NK2 Receptor (AID 2283278);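 note: actives reduce bound radioligand signal relative to DMSO baseline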
# How it was run: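 Cell-free radioligand binding using receptor protein extracted from CHO cells; readings taken 4 hours after chemical dosing by filter-based scintillation counting. Primary screen ran single concentration (25 uM) in duplicate; actives followed up in concentration series, loss-of-signal versus DMSO baseline.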
# [8] = target: human Opioid Receptor Delta 1 (Opiate D1), OPRD1 (gene 4985) (UniProt P41143); assay: NVS_GPCR_hOpiate_D1: NovaScreen (NVS) G Protein-Coupled Receptor Assay for human Opioid Receptor Delta 1 (Opiate D1) (AID 2283280)
# How it was run: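 Membrane preparations from CHO cells bearing the human receptor were incubated 1 h with test chemical, and bound radioligand was counted after filtration. Actives from 25 uM duplicate screening were retested in concentration-response.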
# [9] = target: human Thromboxane A2 Receptor (TXA2), TBXA2R (gene 6915) (UniProt P21731); assay: NVS_GPCR_hTXA2: NovaScreen (NVS) G Protein-Coupled Receptor Assay for human Thromboxane A2 Receptor (TXA2) (AID 2283282);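 note: actives reduce bound radioligand signal relative to DMSO baseline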
# How it was run: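 Human platelet membranes tested for radioligand displacement by filtration and scintillation counting 1 h post-dose. Screened in duplicate at 25 uM; activity fitted as signal loss relative to DMSO.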
# [10] = target: Muscarinic acetylcholine receptor M2 (Homo sapiens) (UniProt P08172); assay: NVS_GPCR_hM2: NovaScreen (NVS) G Protein-Coupled Receptor Assay for human Muscarinic, M2 Receptor (AID 2283273)
# How it was run: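 CHO-expressed human M2 receptor preparation, competitive displacement of a radioligand read by filter-based scintillation counting after 1 h. Single 25 uM duplicate screen, then concentration-response follow-up of actives; DMSO baseline.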
# [11] = target: human Dopamine Receptor D4.4 (DRD4.4), DRD4 (gene 1815) (UniProt P21917); assay: NVS_GPCR_hDRD4.4: NovaScreen (NVS) G Protein-Coupled Receptor Assay for human Dopamine Receptor D4.4 (DRD4.4) (AID 2283264)
# How it was run: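 Filter-binding assay with a tritiated or iodinated ligand, cell-free receptor prepared from CHO, 1 hour. Loss of bound radioactivity versus DMSO; single 25 uM duplicate screen, then concentration-response for actives.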
# [12] = target: human Endothelin Receptor Type A (ETA), EDNRA (gene 1909) (UniProt P25101); assay: NVS_GPCR_hETA: NovaScreen (NVS) G Protein-Coupled Receptor Assay for human Endothelin Receptor Type A (ETA) (AID 2283265)
# How it was run: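 Binding of radioligand to membrane protein extracted from SH-SY5Y cells was read by filtration and scintillation after 3 h. Compounds were screened at 25 uM in duplicate, with hits followed up in singleton concentration series to 50 uM.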
# [13] = target: human Neurotensin Receptor (NTS), NTSR1 (gene 4923) (UniProt P30989); assay: NVS_GPCR_hNTS: NovaScreen (NVS) G Protein-Coupled Receptor Assay for human Neurotensin Receptor (NTS) (AID 2283279)
# How it was run: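 Compounds competed with a radiolabelled ligand for binding to CHO-derived human neurotensin receptor; bound signal counted after filtration, 1 h. Screened first at a single concentration of 25 uM in duplicate, then concentration series to 50 uM maximum for actives.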
# [14] = target: human Histamine 1 Receptor (H1), HRH1 (gene 3269) (UniProt P35367); assay: NVS_GPCR_hH1: NovaScreen (NVS) G Protein-Coupled Receptor Assay for human Histamine 1 Receptor (H1) (AID 2283268)
# How it was run: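 Filter-based scintillation detection of radioligand binding to human H1, 1 h incubation; chemicals screened in duplicate at 25 uM, then concentration-response; signal loss relative to DMSO taken as activity.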
# [15] = target: human Purinergic Receptor P2Y, P2RY1 (gene 5028) (UniProt P47900); assay: NVS_GPCR_hPY2: NovaScreen (NVS) G Protein-Coupled Receptor Assay for human Purinergic Receptor P2Y (AID 2283281)
# How it was run: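 Filtration scintillation readout of radioligand displacement on U937 extract, measured 1 h post-dosing. Single 25 uM duplicate screen, then singleton concentration series to 50 uM for chemicals passing threshold; DMSO as baseline.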
# Chain of human Neurokinin, NK2 Receptor, TACR2 (gene 6865) (P21452 whole entry, looked up): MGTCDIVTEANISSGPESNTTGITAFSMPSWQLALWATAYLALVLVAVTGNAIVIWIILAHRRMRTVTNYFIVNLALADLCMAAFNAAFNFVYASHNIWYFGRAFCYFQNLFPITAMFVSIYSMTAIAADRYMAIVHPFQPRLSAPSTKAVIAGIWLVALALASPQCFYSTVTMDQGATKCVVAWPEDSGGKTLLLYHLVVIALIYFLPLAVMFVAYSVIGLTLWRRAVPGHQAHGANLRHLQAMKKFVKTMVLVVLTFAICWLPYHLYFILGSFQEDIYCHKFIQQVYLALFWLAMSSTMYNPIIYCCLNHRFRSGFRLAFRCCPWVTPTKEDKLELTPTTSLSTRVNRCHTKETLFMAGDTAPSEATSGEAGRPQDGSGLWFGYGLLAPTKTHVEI
# Chain of D(1A) dopamine receptor (Homo sapiens) (P21728 whole entry, looked up): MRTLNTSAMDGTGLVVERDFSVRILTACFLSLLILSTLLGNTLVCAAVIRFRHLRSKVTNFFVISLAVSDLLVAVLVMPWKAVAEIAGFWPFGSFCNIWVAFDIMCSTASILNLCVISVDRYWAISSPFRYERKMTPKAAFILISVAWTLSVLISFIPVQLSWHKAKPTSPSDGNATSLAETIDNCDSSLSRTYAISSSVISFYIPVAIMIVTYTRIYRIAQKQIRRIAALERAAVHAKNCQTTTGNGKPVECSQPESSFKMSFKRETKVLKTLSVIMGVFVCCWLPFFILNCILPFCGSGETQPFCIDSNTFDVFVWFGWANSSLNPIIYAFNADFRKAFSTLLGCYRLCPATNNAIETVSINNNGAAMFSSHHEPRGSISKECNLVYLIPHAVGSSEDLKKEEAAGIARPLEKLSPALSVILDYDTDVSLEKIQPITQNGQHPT
# Chain of human Thromboxane A2 Receptor (TXA2), TBXA2R (gene 6915) (P21731 whole entry, looked up): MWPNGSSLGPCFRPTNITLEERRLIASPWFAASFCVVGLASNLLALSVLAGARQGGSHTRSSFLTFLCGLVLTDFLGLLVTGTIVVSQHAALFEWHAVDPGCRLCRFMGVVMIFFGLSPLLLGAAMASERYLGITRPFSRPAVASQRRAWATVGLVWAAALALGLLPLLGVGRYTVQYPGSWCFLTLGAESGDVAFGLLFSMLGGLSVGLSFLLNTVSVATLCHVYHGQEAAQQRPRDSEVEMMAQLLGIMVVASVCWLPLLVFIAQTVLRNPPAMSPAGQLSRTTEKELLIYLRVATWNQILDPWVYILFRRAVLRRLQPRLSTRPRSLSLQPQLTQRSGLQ
# Chain of human Adrenergic, Alpha 2c Receptor (Adra2C), ADRA2C (gene 152) (P18825 whole entry, looked up): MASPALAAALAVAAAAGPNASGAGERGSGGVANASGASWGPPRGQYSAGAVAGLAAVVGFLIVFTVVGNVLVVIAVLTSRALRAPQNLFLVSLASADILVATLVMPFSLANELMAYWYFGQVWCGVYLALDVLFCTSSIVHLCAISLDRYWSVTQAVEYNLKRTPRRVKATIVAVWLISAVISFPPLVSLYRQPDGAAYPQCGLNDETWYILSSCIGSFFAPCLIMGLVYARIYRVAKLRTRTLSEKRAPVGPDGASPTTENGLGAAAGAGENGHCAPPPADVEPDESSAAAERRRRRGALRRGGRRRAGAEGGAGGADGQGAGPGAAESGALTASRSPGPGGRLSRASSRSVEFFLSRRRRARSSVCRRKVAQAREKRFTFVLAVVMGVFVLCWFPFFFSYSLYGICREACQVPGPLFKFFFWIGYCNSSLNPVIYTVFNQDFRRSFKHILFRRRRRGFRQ
# Chain of human Opioid Receptor Delta 1 (Opiate D1), OPRD1 (gene 4985) (P41143 whole entry, looked up): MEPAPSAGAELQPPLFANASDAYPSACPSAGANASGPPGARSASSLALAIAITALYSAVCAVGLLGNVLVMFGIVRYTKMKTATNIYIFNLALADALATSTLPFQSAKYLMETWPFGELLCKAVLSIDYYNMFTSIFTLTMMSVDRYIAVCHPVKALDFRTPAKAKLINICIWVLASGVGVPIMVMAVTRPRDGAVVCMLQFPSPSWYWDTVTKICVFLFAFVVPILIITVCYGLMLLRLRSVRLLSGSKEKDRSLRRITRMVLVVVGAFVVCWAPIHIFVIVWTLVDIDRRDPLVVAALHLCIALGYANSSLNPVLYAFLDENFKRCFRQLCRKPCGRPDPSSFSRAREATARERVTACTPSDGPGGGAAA
# Chain of Muscarinic acetylcholine receptor M5 (Homo sapiens) (P08912 whole entry, looked up): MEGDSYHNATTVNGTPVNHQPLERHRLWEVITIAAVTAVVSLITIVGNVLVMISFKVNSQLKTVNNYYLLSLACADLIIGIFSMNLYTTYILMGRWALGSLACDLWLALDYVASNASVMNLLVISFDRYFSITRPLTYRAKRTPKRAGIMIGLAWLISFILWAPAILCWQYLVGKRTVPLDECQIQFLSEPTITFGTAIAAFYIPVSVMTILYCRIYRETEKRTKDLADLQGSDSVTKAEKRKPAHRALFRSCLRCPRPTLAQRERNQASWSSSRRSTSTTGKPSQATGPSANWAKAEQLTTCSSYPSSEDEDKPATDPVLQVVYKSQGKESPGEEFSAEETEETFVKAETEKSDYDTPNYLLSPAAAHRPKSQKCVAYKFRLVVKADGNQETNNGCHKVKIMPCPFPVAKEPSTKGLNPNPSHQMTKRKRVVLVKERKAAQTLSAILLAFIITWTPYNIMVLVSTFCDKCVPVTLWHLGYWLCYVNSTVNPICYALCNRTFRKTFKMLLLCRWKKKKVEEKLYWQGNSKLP
# Chain of human Dopamine Receptor D4.4 (DRD4.4), DRD4 (gene 1815) (P21917 whole entry, looked up): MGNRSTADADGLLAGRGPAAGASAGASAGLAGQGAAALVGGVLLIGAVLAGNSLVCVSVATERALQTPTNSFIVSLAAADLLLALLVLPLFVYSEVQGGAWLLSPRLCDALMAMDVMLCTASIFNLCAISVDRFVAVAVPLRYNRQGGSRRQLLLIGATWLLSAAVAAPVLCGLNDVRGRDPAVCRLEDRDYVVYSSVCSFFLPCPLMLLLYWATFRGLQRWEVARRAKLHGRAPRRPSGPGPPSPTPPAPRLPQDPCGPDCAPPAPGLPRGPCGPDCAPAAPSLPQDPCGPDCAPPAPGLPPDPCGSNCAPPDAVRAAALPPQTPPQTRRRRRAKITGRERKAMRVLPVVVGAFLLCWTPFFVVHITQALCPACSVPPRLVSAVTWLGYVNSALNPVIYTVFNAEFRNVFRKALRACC
# Chain of human Muscarinic, M4 Receptor, CHRM4 (gene 1132) (P08173 whole entry, looked up): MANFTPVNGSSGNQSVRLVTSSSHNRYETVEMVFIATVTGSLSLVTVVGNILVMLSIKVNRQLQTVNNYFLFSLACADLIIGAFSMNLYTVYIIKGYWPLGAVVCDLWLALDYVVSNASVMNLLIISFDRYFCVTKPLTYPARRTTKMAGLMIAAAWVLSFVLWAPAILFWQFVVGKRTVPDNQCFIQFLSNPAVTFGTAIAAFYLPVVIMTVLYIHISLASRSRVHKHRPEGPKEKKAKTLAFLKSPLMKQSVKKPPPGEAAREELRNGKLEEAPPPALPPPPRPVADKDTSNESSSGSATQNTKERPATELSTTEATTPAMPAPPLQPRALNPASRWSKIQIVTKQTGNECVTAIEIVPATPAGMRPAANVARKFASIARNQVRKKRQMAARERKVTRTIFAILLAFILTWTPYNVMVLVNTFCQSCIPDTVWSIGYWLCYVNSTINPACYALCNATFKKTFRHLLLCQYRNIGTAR
# Chain of human Adrenergic, Beta 3 Receptor (Adrb3), ADRB3 (gene 155) (P13945 whole entry, looked up): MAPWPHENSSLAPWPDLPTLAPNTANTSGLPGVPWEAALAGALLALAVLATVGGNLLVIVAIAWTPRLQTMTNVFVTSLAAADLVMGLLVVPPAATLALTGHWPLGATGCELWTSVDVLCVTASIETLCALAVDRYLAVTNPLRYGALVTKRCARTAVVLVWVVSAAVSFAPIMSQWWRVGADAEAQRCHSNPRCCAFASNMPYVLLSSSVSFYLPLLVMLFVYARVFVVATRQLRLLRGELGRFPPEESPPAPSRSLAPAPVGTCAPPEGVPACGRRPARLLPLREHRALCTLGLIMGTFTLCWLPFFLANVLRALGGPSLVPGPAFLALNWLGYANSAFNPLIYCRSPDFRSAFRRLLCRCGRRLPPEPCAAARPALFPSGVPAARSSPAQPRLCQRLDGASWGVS
# Chain of human Dopamine Receptor D2 (DRD2), DRD2 (gene 1813) (P14416 whole entry, looked up): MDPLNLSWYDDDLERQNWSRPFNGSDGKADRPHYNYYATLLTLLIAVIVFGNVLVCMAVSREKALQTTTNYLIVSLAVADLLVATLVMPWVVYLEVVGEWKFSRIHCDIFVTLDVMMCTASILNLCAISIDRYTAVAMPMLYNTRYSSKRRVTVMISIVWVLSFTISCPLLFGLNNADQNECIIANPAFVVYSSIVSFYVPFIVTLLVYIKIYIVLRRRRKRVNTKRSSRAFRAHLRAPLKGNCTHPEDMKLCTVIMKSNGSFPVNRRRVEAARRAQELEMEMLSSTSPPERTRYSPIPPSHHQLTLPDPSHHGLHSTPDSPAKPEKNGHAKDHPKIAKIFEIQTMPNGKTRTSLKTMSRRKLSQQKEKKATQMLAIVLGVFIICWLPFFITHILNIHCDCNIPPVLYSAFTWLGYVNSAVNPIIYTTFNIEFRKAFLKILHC
# Chain of human Purinergic Receptor P2Y, P2RY1 (gene 5028) (P47900 whole entry, looked up): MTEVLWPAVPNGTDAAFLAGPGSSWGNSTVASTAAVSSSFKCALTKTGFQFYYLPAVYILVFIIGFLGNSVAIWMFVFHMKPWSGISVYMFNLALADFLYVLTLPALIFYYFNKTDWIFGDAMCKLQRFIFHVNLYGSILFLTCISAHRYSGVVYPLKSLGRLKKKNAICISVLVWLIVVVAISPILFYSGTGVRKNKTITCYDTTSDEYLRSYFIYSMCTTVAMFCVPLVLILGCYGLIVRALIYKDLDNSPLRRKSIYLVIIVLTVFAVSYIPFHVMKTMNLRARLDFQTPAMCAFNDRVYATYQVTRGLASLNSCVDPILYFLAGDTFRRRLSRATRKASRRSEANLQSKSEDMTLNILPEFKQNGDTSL
smiles,measurement,setting,value
CN(Cc1cnc2nc(N)nc(N)c2n1)c1ccc(C(=O)N[C@@H](CCC(=O)O)C(=O)O)cc1,outcome,[1],inactive
same,outcome,[2],inactive
same,AC50,[3],22 µM (active)
same,AC50,[4],25 µM (active)
same,outcome,[5],inactive
same,outcome,[6],inactive
same,AC50,[7],2.6 µM (active)
same,AC50,[8],25 µM (active)
C/C=C/C(=O)C1=C(C)CCCC1(C)C,outcome,[4],inactive
CCCCCCCC(OC)OC,AC50,[9],0.0748 µM (active)
CC=O,outcome,[4],inactive
same,outcome,[9],inactive
O=C1c2ccc(O)c(O)c2C(=O)c2c(O)ccc(O)c21,outcome,[4],inactive
CCc1cccc(CC)c1NC(=O)C(=O)O,outcome,[4],inactive
Cc1[nH]nc2c1N=C(c1ccccc1Cl)c1cc([N+](=O)[O-])ccc1N2,outcome,[1],inactive
C[C@]12CC[C@@H]3c4ccc(O)cc4CC[C@H]3[C@@H]1C[C@@H](O)[C@@H]2O,outcome,[9],inactive
Clc1ccc(Nc2nnc(Cc3ccncc3)c3ccccc23)cc1,AC50,[4],16 µM (active)
same,AC50,[7],3.61 µM (active)
same,AC50,[9],0.417 µM (active)
CC[N+](CC)(CC)Cc1ccccc1,AC50,[10],21.5 µM (active)
CCCCc1oc2ccccc2c1C(=O)c1cc(I)c(OCCN(CC)CC)c(I)c1,AC50,[11],18.9 µM (active)
same,AC50,[12],0.59 µM (active)
same,AC50,[5],4.41 µM (active)
same,AC50,[6],4.86 µM (active)
same,AC50,[7],11.4 µM (active)
same,AC50,[13],7.41 µM (active)
COc1cc(OC)nc(NC(=O)NS(=O)(=O)Nc2ccccc2C(=O)N(C)C)n1,outcome,[4],inactive
CCCCCCCCCCCCOS(=O)(=O)O,AC50,[1],16.4 µM (active)
same,AC50,[11],25 µM (active)
same,outcome,[14],inactive
same,AC50,[4],37.6 µM (active)
same,AC50,[8],18.6 µM (active)
same,outcome,[15],inactive
same,AC50,[9],7.92 µM (active)
CC1=NN(c2ccccc2)C(=O)C1,outcome,[9],inactive
CCCCCc1ccc(O)cc1,outcome,[7],inactive
CCCCCCCCC(C)=O,outcome,[4],inactive
